Screening data deposited in PubChem by several laboratories.
Measles CPE: protection of cells from measles virus. Measles virus-infected cells, CPE protection, absorbance. hit rate 1.5% among 140,000. protection (pct of control), % at 4 µM. AID 841; in the data active = protection mostly above about 24%, no sharp cut-off; inactive = mostly below about 26%
Smad3 FoxH1 inh: Smad3 (human) transcription factor binding inhibition; TR-FRET Smad3/Dy647-FoxH1 peptide binding, europium anti-His; P84022; hit rate 0.29% among 88,000; inhibition, % at 25 µM;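 active = compounds that reduce the energy-transfer binding signal between the protein and its labelled peptide by more than half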
Target sequence (P84022 whole entry, looked up): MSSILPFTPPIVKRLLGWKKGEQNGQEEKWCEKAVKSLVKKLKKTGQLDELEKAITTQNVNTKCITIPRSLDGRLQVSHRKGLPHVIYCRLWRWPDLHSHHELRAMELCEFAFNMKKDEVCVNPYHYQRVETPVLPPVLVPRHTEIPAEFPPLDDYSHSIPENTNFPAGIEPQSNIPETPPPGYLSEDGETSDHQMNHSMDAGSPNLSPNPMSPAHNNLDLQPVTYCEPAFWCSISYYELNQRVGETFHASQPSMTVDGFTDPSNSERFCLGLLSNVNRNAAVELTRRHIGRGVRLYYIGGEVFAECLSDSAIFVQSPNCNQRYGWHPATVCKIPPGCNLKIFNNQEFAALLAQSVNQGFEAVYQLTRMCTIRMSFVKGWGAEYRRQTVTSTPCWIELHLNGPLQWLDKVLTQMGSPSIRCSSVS
MT1-MMP txn act: activates MT1-MMP transcription; HT1080 MT1-MMP promoter luciferase reporter, luminescence, overnight; hits give high values; activation factor at 10 µM; hit rate 0.16% among 86,000; AID 750;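 active = activation factor of at least 2 for MT1-MMP transcription at 10 µM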
Hits are given with their value; – = inactive; · = no result shown. The list is not random: actives were taken first. Their share in the collection is about 1.7%.

SMILES	Measles CPE	Smad3 FoxH1 inh	MT1-MMP txn act
CC(/C=N/NC(=O)Cc1cccs1)=C\c1ccccc1	–	·	·
Cc1cc(C)c(NC(=O)c2cc3c(nc4sccn43)s2)c(C)c1	28	–	–
Cc1ccc(OCCCN(C)C)c(Br)c1	–	·	–
CC1(C)CC(=O)C(C=NCCCO)=C(O)C1	–	–	–
O=C(CSc1ccccc1C(=O)O)NCc1ccc(Cl)cc1	40	·	·
Cc1cccc(C)c1NC(=O)CCN1C(=O)C2C3CCC(C3)C2C1=O (stereo not given)	21	·	·
O=C(N/N=C/c1ccccn1)c1ccco1	–	·	·
Cc1ccc(C(C)C)cc1OCCCCN1CCCC1	–	·	·
CCCCC1C(=O)N(c2ccccc2)N(c2ccccc2)C1=O	60	–	–
Cn1c(-c2cccc(OCc3ccccc3)c2)nc2c1c(=O)[nH]c(=O)n2Cc1ccccc1	–	·	·
N#Cc1c(NC(=O)CSc2ccccn2)oc(-c2ccccc2)c1-c1ccccc1	33	–	–
CCN1CNC(=S)N(c2cccc(C)c2C)C1	–	96	–
COc1ccc(C/C(=N\O)c2ccc(OC)cc2)cc1	–	–	–
CC(C)(Oc1ccc(-c2cccc3ccccc23)cc1)C(=O)O	·	–	·
Cc1cc(C(C)(C)C)c(OCCCN2CCOCC2)c(C(C)(C)C)c1	·	–	·
Cc1cccc(C(=O)NNC(=O)CCC(=O)Nc2cccc(Cl)c2C)c1	35	·	·
CCCn1c(C)cs/c1=N\C(=S)Nc1ccccc1	44	·	·
CC1=CC(=O)C=C(C)C1=NOc1ccccc1[N+](=O)[O-]	–	·	·
CCCN1CNC(=S)N(c2cccc(C)c2C)C1	–	–	–
O=C1CC(NNc2nc3ccccc3s2)C(=O)N1c1ccccc1 (stereo not given)	–	·	·
O=C(NC(c1ccc(Cl)cc1)c1c(O)ccc2ccccc12)c1ccccc1 (stereo not given)	42	·	·
Cc1ccc(-c2ccc(/C=N\NC(=O)c3cc4c(ccc5ccccc54)o3)o2)cc1[N+](=O)[O-]	51	·	·
Cc1cc(NC(=O)c2ccco2)ncc1NC(=O)Cc1ccccc1	31	–	–
CN1[C@@H]2CC[C@H]1CC(OC(c1ccccc1)c1ccccc1)C2 (stereo not given in full)	·	–	·
CCOC(=O)CSc1nc2cc(C(=O)N3CCC(C(N)=O)CC3)ccc2c(=O)n1-c1ccccc1	–	–	–
SMILES	Measles CPE	Smad3 FoxH1 inh	MT1-MMP txn act
COC(=O)c1ccc(C(NC(=O)OCc2ccccc2)/C(=C/[C@@H](C)C(=O)NCc2ccccc2)C(F)(F)F)cc1 (stereo not given in full)	·	·	–
CCOCCn1c(COc2ccc(C)cc2)nc2ccccc21	29	·	·
COC(=O)CC1COc2ccccc2N1C(=O)c1cccc(Cl)c1 (stereo not given)	26	·	·
CCn1c(CNc2ccc(Cl)cc2)nnc1SCc1ccccc1	46	·	·
CCc1ccc(NC(=O)N(CCOC)C2CCN(C(C)=O)CC2)cc1	65	–	–
C#CCCCC(=S)Nc1ccccc1	·	·	–
CN(C)CCC[C@@H]1c2ccccc2Oc2ccc(C(F)(F)F)cc21	·	–	·
Cc1nc(=O)cc(-c2ccccc2)n1-c1ccccc1	36	–	–
CCOC(=O)c1c(C)oc2c1c(C(c1ccccc1)N1CCOCC1)c(O)c1ccccc12 (stereo not given)	–	·	·
Cc1cc2c(cc1C)/C(=C\C(N)=O)NC(C)(C)C2	44	–	–
CCCC(=O)Nc1nc(-c2ccc3c(c2)CCN3S(C)(=O)=O)cs1	–	–	–
O=C(CN1CCC(NC(=O)Cc2ccccc2)CC1)Nc1ccccc1Br	–	·	·
CCOC(=O)C1CCCN(C(=O)c2ccc(C)cc2O)C1 (stereo not given)	–	·	·
COc1cc(CCN2C(=O)N[C@@H](CCc3ccccc3)C(C(C)=O)=C2C)cc(OC)c1OC	29	·	·
Cn1c(SCC(=O)N/N=C/C=C/c2ccco2)nc2ccccc21	–	·	·
Cc1ccc(C(C(=O)NC(C)(C)C)N(Cc2ccco2)C(=O)CCC(=O)Nc2nccs2)cc1 (stereo not given)	·	–	–
Cc1ccc(C(=O)Nc2nc3ccccc3n3nnnc23)cc1	21	–	–
O=C(CN1CCN(C(=O)c2ccco2)CC1)Nc1ccccc1-c1ccccc1	–	–	–
Cc1[nH]c(=O)[nH]c(=O)c1NC(=O)c1cccs1	25	–	–
CCC1=C2CC[C@H]3C(=O)N(CC)C(=O)[C@H]3[C@H]2[C@@]2(C)C(=NCC(=O)OC)OC(=O)N2C1=O	·	·	–
O=C(CSc1nc(-c2ccccc2)cs1)N1CCN(C(=O)c2ccco2)CC1	–	·	–
Cc1cccc(N=Nc2ccc(O)c3ncccc23)c1	–	·	·
CCn1c(COc2ccc(C)cc2)nnc1SCC(=O)Nc1cc(OC)ccc1OC	49	–	–
CCOC(=O)c1c(C)[nH]c(C)c1C(=O)COC(=O)c1cccc(S(=O)(=O)N(CC)CC)c1	–	–	–
Cc1ccc(-c2nnn(CC(=O)N(c3ccccc3)C(C(=O)NC(C)(C)C)c3cccs3)n2)o1 (stereo not given)	–	–	–
SMILES	Measles CPE	Smad3 FoxH1 inh	MT1-MMP txn act
O=C(O)CNc1ccc(C(=O)O)cc1	·	–	·
COc1c(O)c(O)cc2c1oc1c3ccccc3oc(=O)c21	·	·	–
O=C(CN1CCOCC1)NN=C1CCCCCCCCCCC1	–	·	·
O=C(NCCO)c1ccc(Cl)c(Cl)c1	–	–	–
COC(=O)[C@@]1(Cc2ccc(OC)cc2)[C@H]2c3cc(C(=O)N4CCCC4)n(CCF)c3C[C@H]2CN1C(=O)c1ccccc1	·	·	–
Cc1cccc(C(C)(C)C)c1OCCn1ccnc1	26	–	–
CC1Nc2nc(NC(=O)C(C)(C)C)[nH]c(=O)c2N(C)C1C (stereo not given)	73	·	·
O=C(NCCCn1ccnc1)c1cc2ccccc2oc1=O	–	·	·
O=c1[nH]c2[nH]c(=S)[nH]c(=S)c2[nH]1	·	68	·
CCCCCn1c(Sc2ncccn2)nc2c1c(=O)[nH]c(=O)n2C	38	–	–
O=c1c2c3c(sc2nc2n1CCCC2)CCCC3	–	–	–
CN1C(=O)C(CC(=O)NC2CCCCC2)SC1=Nc1ccccc1 (stereo not given)	–	·	·
Cc1ccc(Cn2c(Sc3ncccn3)nc3c2c(=O)[nH]c(=O)n3C)cc1	–	–	–
Cc1ccc(C(=S)NCS(=O)(=O)c2ccc(C)cc2)cc1	–	·	·
COC(=O)c1ccc(C(NC(=O)OCc2ccccc2)/C(C)=C/[C@@H](C)C(=O)Nc2ccc(OC)cc2)cc1 (stereo not given in full)	·	·	–
NS(=O)(=O)c1nc(S(=O)(=O)O)c2[nH]cnc2n1	·	–	·
O=C(CCC1CCCC1)N1CCC(N2CCCCCC2)CC1	–	·	·
CCCC[C@H]1C[C@@H]1[C@@H]1N(P(=O)(c2ccccc2)c2ccccc2)C[C@@](O)(c2ccccc2)CC12CC2	·	·	–
Cc1ccc(C(=O)NCc2ccco2)cc1Br	–	–	·
CCOc1ccc(C(=O)Nc2cc(S(=O)(=O)Nc3ccccc3Cl)ccc2N2CCOCC2)cc1	–	·	·
Cc1cc(NC(=O)CCN2C(=O)C3C4CCC(C4)C3C2=O)c(C)cc1Br (stereo not given)	–	·	·
CNC(=S)N/N=C/c1cn(Cc2c(F)cccc2Cl)c2ccccc12	–	·	·
CCCCCC(=O)N/N=C/c1cccs1	–	·	·
O=C(COc1ccc2ccccc2c1)N/N=C/C1CC=CCC1 (stereo not given)	–	·	·
CC(C)OC(=O)CSc1nnc(CNc2nc(-c3ccccc3)cs2)n1C	–	–	–
Cc1ccc(C(=O)Cn2nnc(-c3ccccc3-n3cnnn3)n2)cc1	–	·	–
